SRC3 inh = SRC3 coactivator transcriptional activity inhibitors, primary screen, cell-based, luminescence; Nuclear receptor coactivator 3 (Homo sapiens), Q9Y6Q9; HEK293 GAL4-SRC3 luciferase reporter; inhibition, % at 3.6 µM; actives 0.17% (n = 360,000);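 active = inhibition above a per-campaign cutoff, the mean of all compounds plus 3 SD, cut at about 60% in these data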;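 note: higher means less SRC3-driven luciferase light from the GAL4 reporter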
COUP-TFII inh = NR2F2 transcriptional activity inhibitors, primary screen, cell-based, luciferase reporter, HEK293T, luminescence | COUP transcription factor 2 (Homo sapiens), P24468 | HEK293T NGFI-A luciferase reporter | inhibition, % at 8.6 µM | actives 0.7% (n = 370,000) | AID 686940, 2013;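 active = inhibition above a per-plate cutoff, mean inhibition of test wells between control levels plus 3 SD, cut at about 38% in these data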;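 note: cells cotransfected with COUP-TFII expression vector driving the NGFI-A reporter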
Target sequence (P24468 whole entry, looked up): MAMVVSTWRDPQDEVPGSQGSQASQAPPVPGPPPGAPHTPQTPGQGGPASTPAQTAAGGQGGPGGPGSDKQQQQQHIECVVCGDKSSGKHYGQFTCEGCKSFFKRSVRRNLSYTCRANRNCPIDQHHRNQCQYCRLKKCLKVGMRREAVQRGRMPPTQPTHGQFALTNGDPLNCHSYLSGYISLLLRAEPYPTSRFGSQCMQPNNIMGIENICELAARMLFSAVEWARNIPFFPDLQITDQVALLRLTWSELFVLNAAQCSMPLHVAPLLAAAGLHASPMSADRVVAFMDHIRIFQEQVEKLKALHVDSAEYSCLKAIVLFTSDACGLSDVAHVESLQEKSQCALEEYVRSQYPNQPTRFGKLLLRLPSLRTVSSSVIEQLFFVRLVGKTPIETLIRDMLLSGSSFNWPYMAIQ
NCOA2 inhibitor = inhibition of GAL4-SRC2 driven luciferase reporter, primary screen, SRC2 inhibitor project, cell-based, luminescence | Nuclear receptor coactivator 2 (Homo sapiens), Q15596 | HEK293 GAL4-SRC2 luciferase reporter | inhibition, % at 9 µM | actives 0.17% (n = 370,000);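 active = inhibition above the mean inhibition of all tested compounds plus 3 SD, set per campaign, cut at about 52% in these data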
LRH-1 inv ag = LRH-1 (NR5A2) inverse agonists, primary screen, cell-based, luminescence, HEK293T, StAR-luciferase reporter | inhibition, % at 3.6 µM | actives 0.13% (n = 360,000) | LRH-1 transfected, 24 h | AID 602396, 2012;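 active = inhibition above the mean inhibition of all tested compounds plus 3 SD, cut at about 73% in these data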
SRC1 inh = SRC1 coactivator transcriptional activity inhibitors, primary screen, cell-based, luminescence | actives 0.12% (n = 360,000) | HEK293 GAL4-SRC1 luciferase reporter | Nuclear receptor coactivator 1 (Homo sapiens), Q15788 | AID 588354, 2011 | inhibition, % at 3.6 µM;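 active = inhibition above the campaign mean plus 3 SD, with each screening campaign given its own cutoff, cut at about 60% in these data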
A number is an active result; i = inactive; nt = no result given. An excerpt weighted towards active compounds, which were near 0.81% of everything screened.

SMILES | SRC3 inh | COUP-TFII inh | NCOA2 inhibitor | LRH-1 inv ag | SRC1 inh
CN(C)c1ccc(C=c2c3ccccc3n3c2cc(-c2ccc(Cl)cc2)[n+]3C)cc1 | 68 | 59 | i | 74 | i
O=C(c1ccc(F)cc1)C(CN1CCOCC1)c1ccccc1 (stereo not drawn) | 74 | i | i | i | i
O=C(Nc1nc(-c2ccc(S(=O)(=O)N3CCCC3)cc2)cs1)c1cccs1 | i | 55 | i | i | i
COc1ccc(CC(=O)Nc2cccc(-c3nnc(-c4ccccc4)o3)c2)cc1OC | i | i | 61 | i | i
COc1ccc(NC(=O)/C(Cl)=C(/Cl)S(=O)Cc2ccc(Cl)cc2)cn1 (stereo not drawn) | i | 66 | 64 | i | i
Cc1ccc(N/C(N)=N/c2nc(C)cc(N3CCCCC3)n2)c(C)c1 | i | 47 | i | i | i
COc1ccc(CC(=O)Nc2cccc(-c3nnc(-c4ccc(C)cc4)o3)c2)cc1OC | i | i | i | i | i
CCC[C@@H]1CCCO[C@@](C(=O)NCCN2CCOCC2)(C(F)(F)F)C1 | i | i | i | i | i
COc1ccc(N(C(=O)CCl)C(C(=O)NCCc2ccccc2)c2cccs2)cc1 (stereo not drawn) | 71 | i | i | i | i
CCN(CC(=O)Nc1ccc(NC(C)=O)cc1)C(=O)CCCc1nc2ccccc2c(=O)[nH]1 | i | i | i | i | i
COc1ccc(C(=O)NCC(=O)OCc2c(Cl)cccc2Cl)cc1OC | 66 | i | i | i | i
Clc1ccccc1OCCCn1ccnc1 | i | i | i | i | i
COc1ccc(-c2csc(NC(=O)c3ccccc3F)n2)cc1 | i | i | i | i | i
CC(C)(C)OC(=O)CC[C@@H](C(=O)NCCCCCCCCCCC(=O)N1CCN(C(=O)OC(C)(C)C)CC1)n1cc(CCCCCNC(=O)OC(C)(C)C)nn1 | i | i | i | i | i
Cc1ccc2nc(NC(=O)CCCC(=O)O)sc2c1 | i | i | 57 | i | i
COc1ccc(CN(CC#Cc2ccccc2)Cc2ccccc2)c(OC)c1 | nt | i | i | nt | nt
COC(=O)c1cc(O)cc(OC)c1Oc1cc(C)cc(O)c1C(=O)O | 68 | i | i | i | i
COc1ccc(Cc2nc3ccc(C(=O)N4CCCC4)cc3o2)cc1OC | i | i | i | i | i
CCC1(O)C(=O)OCc2c1cc1n(c2=O)Cc2cc3c(N)cccc3nc2-1 (stereo not drawn) | 80 | i | i | 92 | i
CCc1ccc(/C=C2\SC(=S)N(CCCC(=O)Nc3ccccn3)C2=O)cc1 | i | i | 57 | i | i
CC(C)=CC(O)C/C(C)=C/COc1ccc2ccc(=O)oc2c1 (stereo not drawn) | 63 | i | i | 85 | i
Cc1cccc[n+]1CCCCCCCCCC[n+]1ccccc1C | i | i | i | i | i
COCCNc1nc2c(c(=O)n(C)c(=O)n2C)n1Cc1cccc(C)c1 | i | i | i | i | i
CCn1c(Oc2ccccc2)nc2c1c(=O)n(C)c(=O)n2C | i | i | i | i | i
COc1ccc(CN(C)C(=O)CCc2ccc(S(=O)(=O)N3CCCCCC3)cc2)c(OC)c1 | i | i | i | i | i
SMILES | SRC3 inh | COUP-TFII inh | NCOA2 inhibitor | LRH-1 inv ag | SRC1 inh
c1ccc2c(-c3ccc4nncn4c3)cncc2c1 | 62 | i | 55 | i | 64
Cc1cnc(NC(=O)CCCc2nc3ccccc3s2)s1 | i | i | i | 83 | i
CCC1(OC(=O)CN(C)C)C(=O)OCc2c1cc1n(c2=O)Cc2cc3c(N)cccc3nc2-1 (stereo not drawn) | 69 | nt | nt | 85 | i
O=C(O)c1ccc(N/N=C/c2ccc3c(c2)OCO3)cc1 | i | i | 56 | i | i
CS(=O)(=O)c1ccc(C(=O)N2CCN(Cc3ccccc3)CC2)cc1 | i | i | i | i | i
COc1ccc(S(=O)(=O)N2CCOC2CNC(=O)C(=O)NCCc2ccc(OC)c(OC)c2)cc1 (stereo not drawn) | i | i | i | i | i
CCCCC(=O)Nc1cccc(-c2csc(-c3ccccc3)n2)c1 | i | i | i | i | i
O=C1CCC2S/C(=C/Nc3ccc(C(F)(F)F)cc3)C(=O)N12 (stereo not drawn) | i | i | 72 | i | i
Cc1ccc(-c2cc(C(=O)NN=Cc3ccc(-c4ccccc4)cc3)[nH]n2)cc1 | nt | i | i | nt | nt
O=C(Nc1ccc([N+](=O)[O-])cc1)Nc1ccc(OC(F)F)c(Cl)c1 | 75 | i | i | i | i
